Common to all, as to experiment: DAPPL (digital affinity profiling via proximity ligation, sequencing); 10 mM Tris-HCl pH 7.5, 50 mM NaCl, 1 mM DTT, 4% glycerol, room temperature, 30 min; GST-TFs on glutathione beads, 16-mer random dsDNA library, 0.1% formaldehyde crosslink after washing; high values mean tight binding
One assay addresses T1, FLI1 (Homo sapiens, UniProt Q01543 1-452).
T1 sequence: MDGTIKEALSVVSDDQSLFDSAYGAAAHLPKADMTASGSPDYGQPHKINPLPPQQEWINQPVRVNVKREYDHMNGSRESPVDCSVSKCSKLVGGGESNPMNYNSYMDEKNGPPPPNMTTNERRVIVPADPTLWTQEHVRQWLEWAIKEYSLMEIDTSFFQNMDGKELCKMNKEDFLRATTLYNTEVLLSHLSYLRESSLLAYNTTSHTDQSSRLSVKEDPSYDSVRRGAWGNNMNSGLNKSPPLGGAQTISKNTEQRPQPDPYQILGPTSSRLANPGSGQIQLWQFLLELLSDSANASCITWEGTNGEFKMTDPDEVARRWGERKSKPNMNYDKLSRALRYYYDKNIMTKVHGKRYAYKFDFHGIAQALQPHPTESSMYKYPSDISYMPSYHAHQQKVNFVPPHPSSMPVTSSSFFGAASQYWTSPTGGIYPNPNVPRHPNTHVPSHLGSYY
The conditions noted are these: protein: recombinant; tags: N-terminal GST; dsDNA, one strand shown. The gist of the method:
(§1)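 Beads coated with glutathione captured GST-fused human transcription factors that had been expressed in yeast, and the factors were then given DNA barcodes and pooled with a tag-only sample. The pools were incubated with 200 nmole of a random double-stranded 16-mer DNA library in Tris/NaCl/DTT/glycerol buffer for 30 min at room temperature, washed, crosslinked with 0.1% formaldehyde and proximity-ligated with BsaI/T4 ligase at 37 °C for 1 h. PCR amplification and Illumina NextSeq500 sequencing came last. Binding signal is each hexamer's read frequency for a factor divided by its frequency for the tag-only sample.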

The target of the next assay is T2, ELK1 (Homo sapiens, UniProt P19419 1-428).
T2 sequence: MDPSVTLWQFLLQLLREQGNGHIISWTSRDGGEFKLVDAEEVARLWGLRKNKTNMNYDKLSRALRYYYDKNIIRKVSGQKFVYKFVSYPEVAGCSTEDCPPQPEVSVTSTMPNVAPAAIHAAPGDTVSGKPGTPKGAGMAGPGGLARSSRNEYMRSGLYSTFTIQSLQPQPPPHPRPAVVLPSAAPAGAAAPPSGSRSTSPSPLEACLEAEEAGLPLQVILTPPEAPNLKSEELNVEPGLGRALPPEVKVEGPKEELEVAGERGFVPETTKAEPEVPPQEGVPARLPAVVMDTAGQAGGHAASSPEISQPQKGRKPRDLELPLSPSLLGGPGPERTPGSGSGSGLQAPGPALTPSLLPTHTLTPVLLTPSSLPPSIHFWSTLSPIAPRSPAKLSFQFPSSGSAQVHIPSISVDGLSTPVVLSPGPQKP
The conditions noted are these: protein: recombinant; tags: N-terminal GST; dsDNA, one strand shown. In outline: as §1

In a further assay the target is T3, GABPA (Homo sapiens, UniProt Q06546 1-454).
T3 sequence: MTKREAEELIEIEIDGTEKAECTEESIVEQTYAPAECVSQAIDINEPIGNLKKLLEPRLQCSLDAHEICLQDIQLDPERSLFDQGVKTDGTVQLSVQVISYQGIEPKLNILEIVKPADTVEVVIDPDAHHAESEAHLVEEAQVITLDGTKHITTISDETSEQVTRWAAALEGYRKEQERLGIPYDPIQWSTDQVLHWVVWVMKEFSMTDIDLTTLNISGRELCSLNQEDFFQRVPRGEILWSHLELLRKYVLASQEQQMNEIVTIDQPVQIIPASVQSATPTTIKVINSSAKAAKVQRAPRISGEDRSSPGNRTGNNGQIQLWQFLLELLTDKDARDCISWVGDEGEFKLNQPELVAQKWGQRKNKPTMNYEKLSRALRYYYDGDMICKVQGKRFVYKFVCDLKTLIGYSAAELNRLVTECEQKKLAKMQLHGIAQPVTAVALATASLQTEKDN
The note with it: protein: recombinant; tags: N-terminal GST; dsDNA, one strand shown. In outline: as §1

For a further assay, the target named is ELF1 (Homo sapiens, UniProt P32519 1-619). The conditions noted are these: protein: recombinant; tags: N-terminal GST; dsDNA, one strand shown. The gist of the method: as §1
For the next assay, the target named is T4, EHF (Homo sapiens, UniProt Q9NZC4 1-300).
T4 sequence: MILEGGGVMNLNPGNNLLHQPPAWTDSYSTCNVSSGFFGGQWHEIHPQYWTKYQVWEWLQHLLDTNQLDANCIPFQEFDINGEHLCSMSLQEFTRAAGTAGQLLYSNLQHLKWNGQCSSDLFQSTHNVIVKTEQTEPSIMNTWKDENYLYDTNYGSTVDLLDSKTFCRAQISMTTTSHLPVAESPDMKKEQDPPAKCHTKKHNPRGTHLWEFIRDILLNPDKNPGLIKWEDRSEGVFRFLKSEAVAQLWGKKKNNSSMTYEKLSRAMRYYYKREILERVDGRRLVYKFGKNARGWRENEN
The note with it: protein: recombinant; tags: N-terminal GST; dsDNA, one strand shown. In outline: as §1

Another assay has as its target SPI1 (Homo sapiens, UniProt P17947 1-270). The note with it: protein: recombinant; tags: N-terminal GST; dsDNA, one strand shown. The gist of the method: as §1
In a further assay the target is SPIB (Homo sapiens, UniProt Q01892 1-262). The note with it: protein: recombinant; tags: N-terminal GST; dsDNA, one strand shown. In outline:
as §1

The target of the next assay is T5, ELK3 (Homo sapiens, UniProt P41970 1-407).
T5 sequence: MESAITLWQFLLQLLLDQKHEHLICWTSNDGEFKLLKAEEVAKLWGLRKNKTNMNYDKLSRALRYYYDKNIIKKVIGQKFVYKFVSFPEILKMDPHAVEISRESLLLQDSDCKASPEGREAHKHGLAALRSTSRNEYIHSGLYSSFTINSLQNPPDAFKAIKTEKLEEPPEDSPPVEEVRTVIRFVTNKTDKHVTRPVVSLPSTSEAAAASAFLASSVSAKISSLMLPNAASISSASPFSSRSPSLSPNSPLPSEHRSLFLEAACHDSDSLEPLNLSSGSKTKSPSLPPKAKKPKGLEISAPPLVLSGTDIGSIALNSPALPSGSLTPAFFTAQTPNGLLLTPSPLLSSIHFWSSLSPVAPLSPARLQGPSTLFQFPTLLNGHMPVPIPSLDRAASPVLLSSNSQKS
The conditions noted are these: protein: recombinant; tags: N-terminal GST; dsDNA, one strand shown. In outline:
as §1

In a further assay the target is T6, FEV (Homo sapiens, UniProt Q99581 1-238).
T6 sequence: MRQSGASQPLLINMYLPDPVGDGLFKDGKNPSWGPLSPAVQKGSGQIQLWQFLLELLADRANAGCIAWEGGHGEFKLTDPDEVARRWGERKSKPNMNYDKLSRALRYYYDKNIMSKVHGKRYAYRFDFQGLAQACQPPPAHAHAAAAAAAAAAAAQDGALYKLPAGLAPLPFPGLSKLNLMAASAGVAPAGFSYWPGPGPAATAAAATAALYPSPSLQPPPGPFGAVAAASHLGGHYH
The conditions noted are these: protein: recombinant; tags: N-terminal GST; dsDNA, one strand shown. The gist of the method: as §1

The target of another assay is ETV5 (Homo sapiens, UniProt P41161 1-510). The conditions noted are these: protein: recombinant; tags: N-terminal GST; dsDNA, one strand shown. In outline:
as §1

In the next assay the target is HSF1 (Homo sapiens, UniProt Q00613 1-529). The note with it: protein: recombinant; tags: N-terminal GST; chain copies: 3; dsDNA, one strand shown. The gist of the method:
as §1

The target of the next assay is T7, SPIC (Homo sapiens, UniProt Q8N5J4 1-248).
T7 sequence: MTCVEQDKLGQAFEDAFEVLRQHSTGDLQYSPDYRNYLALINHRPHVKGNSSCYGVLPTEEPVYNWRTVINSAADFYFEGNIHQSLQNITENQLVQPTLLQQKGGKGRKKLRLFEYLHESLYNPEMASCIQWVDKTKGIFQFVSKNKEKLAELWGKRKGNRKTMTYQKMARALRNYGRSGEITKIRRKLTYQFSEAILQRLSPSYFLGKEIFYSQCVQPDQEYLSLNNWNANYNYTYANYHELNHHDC
The conditions noted are these: protein: recombinant; tags: N-terminal GST; dsDNA, one strand shown. In outline: as §1

A further assay concerns the target ELF4 (Homo sapiens, UniProt Q99607 1-663). The note with it: protein: recombinant; tags: N-terminal GST; dsDNA, one strand shown. In outline:
as §1

The target of a further assay is T8, ELK4 (Homo sapiens, UniProt P28324-2 1-405).
T8 sequence: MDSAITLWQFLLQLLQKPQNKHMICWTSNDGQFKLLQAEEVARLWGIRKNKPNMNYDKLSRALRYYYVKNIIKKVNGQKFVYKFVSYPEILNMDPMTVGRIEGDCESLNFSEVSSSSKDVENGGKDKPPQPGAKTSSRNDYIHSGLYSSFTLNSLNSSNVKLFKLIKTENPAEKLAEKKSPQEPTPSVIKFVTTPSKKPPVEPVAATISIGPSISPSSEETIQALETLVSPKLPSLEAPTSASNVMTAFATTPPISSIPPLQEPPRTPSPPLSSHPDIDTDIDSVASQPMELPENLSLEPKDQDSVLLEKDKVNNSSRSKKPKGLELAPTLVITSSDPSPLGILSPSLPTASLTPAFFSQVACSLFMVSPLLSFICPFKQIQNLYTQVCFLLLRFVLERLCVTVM
The note with it: protein: recombinant; tags: N-terminal GST; dsDNA, one strand shown. In outline:
as §1

A further assay deals with T9, ELF3 (Homo sapiens, UniProt P78545 1-371).
T9 sequence: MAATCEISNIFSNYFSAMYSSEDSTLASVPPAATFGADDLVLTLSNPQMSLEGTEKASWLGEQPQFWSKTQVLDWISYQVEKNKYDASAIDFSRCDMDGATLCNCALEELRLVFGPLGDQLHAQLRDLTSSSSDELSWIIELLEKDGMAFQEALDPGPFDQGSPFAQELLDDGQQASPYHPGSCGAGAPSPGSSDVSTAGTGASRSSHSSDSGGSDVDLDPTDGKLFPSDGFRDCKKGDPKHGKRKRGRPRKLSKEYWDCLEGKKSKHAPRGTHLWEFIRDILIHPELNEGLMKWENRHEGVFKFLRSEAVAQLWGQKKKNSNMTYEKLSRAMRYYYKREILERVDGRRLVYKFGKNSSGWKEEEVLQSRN
The note with it: protein: recombinant; tags: N-terminal GST; dsDNA, one strand shown. The gist of the method: as §1

Another assay concerns the target CRX (Homo sapiens, UniProt O43186 1-299). The note with it: protein: recombinant; tags: N-terminal GST; dsDNA, one strand shown. The gist of the method:
as §1

For the next assay, the target named is ETV1 (Homo sapiens, UniProt P50549 1-477). The conditions noted are these: protein: recombinant; tags: N-terminal GST; dsDNA, one strand shown. The gist of the method:
as §1

Data on one sequence can be found in article PMC7862700, “An all-to-all approach to the identification of sequence-specific readers for epigenetic DNA modifications on cytosine”.

Sequence of ETV5 (P41161 whole entry): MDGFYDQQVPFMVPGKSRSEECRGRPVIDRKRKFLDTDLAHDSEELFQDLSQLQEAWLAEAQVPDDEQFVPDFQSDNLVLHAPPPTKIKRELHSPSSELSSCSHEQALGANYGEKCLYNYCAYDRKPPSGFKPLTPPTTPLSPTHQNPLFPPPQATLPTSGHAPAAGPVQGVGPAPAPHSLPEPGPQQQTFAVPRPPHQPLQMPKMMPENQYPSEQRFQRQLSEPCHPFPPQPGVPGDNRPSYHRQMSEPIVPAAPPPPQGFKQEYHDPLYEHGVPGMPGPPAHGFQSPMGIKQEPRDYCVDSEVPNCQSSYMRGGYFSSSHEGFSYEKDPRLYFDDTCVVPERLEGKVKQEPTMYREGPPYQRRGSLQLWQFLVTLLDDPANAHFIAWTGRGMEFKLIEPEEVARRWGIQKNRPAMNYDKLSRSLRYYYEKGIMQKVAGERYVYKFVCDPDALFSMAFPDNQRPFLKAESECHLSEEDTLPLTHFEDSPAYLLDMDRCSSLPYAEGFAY
Sequence of ELF4 (Q99607 whole entry): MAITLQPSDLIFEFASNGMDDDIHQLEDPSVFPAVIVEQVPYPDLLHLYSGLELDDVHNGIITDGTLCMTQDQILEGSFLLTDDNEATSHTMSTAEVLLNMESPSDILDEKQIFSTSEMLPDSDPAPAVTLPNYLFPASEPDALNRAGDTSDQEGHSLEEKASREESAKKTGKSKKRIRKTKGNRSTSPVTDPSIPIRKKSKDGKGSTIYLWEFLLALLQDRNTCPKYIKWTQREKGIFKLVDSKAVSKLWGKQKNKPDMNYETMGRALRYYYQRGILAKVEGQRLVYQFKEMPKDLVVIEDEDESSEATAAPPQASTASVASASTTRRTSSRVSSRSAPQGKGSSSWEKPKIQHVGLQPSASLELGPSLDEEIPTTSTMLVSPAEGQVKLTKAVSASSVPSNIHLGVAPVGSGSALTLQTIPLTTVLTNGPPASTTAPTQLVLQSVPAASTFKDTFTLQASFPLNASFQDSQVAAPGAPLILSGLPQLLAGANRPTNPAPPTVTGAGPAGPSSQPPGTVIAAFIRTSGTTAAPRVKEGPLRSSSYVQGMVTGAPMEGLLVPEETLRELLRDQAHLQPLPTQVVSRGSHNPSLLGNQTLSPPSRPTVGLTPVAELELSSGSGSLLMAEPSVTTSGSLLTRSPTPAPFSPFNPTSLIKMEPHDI
Sequence of CRX (O43186 whole entry): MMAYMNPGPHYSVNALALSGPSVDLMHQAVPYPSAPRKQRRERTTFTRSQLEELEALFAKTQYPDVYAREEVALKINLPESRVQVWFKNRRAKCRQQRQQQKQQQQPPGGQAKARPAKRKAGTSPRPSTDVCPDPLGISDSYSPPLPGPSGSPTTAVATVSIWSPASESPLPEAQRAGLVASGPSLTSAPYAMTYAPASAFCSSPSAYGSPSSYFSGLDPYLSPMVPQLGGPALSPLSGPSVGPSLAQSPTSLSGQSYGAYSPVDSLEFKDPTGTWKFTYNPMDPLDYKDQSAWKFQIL
Sequence of HSF1 (Q00613 whole entry): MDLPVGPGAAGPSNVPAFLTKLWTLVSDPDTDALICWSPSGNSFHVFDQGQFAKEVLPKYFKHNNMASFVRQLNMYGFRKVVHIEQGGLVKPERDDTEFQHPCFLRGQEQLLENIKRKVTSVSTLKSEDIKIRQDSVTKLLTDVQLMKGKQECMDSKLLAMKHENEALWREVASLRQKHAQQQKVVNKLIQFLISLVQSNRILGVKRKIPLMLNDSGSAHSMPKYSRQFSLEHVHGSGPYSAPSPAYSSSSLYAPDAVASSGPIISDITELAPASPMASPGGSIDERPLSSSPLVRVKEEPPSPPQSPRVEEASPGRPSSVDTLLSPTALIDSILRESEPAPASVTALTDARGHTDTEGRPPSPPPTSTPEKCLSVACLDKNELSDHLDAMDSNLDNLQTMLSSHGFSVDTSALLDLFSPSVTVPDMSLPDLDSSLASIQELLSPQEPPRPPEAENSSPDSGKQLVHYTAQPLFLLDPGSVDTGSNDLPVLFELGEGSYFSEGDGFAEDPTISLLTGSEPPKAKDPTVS
Sequence of ETV1 (P50549 whole entry): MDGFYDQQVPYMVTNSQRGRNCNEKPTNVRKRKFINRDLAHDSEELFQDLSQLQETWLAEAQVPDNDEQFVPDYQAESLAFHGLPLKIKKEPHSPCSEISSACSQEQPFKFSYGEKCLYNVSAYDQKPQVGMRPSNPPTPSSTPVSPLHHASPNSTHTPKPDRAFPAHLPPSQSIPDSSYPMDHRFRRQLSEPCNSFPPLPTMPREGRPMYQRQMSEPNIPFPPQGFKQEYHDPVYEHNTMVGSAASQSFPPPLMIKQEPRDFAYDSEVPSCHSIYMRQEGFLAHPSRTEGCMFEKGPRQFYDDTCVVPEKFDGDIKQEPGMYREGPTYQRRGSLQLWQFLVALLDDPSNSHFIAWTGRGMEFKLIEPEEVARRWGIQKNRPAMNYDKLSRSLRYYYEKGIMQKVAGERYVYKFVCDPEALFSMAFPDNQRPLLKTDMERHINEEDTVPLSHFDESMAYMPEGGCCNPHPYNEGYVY
Sequence of ELF1 (P32519 whole entry): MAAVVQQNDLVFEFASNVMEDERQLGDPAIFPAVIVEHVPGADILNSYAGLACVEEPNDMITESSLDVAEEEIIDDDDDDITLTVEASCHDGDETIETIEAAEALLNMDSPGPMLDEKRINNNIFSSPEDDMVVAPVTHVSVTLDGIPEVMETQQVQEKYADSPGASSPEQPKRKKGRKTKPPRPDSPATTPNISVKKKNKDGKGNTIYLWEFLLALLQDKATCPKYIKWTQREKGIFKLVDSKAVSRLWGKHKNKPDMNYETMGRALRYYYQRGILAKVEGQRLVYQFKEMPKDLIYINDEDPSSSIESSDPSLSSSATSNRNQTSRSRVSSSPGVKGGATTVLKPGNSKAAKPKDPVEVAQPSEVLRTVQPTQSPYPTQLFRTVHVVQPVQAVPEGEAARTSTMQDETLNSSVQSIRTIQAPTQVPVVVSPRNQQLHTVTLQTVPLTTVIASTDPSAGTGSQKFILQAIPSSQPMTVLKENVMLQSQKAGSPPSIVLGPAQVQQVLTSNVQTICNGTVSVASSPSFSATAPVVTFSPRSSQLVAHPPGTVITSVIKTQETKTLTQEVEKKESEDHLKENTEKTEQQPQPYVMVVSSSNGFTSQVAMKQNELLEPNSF
Sequence of SPIB (Q01892 whole entry): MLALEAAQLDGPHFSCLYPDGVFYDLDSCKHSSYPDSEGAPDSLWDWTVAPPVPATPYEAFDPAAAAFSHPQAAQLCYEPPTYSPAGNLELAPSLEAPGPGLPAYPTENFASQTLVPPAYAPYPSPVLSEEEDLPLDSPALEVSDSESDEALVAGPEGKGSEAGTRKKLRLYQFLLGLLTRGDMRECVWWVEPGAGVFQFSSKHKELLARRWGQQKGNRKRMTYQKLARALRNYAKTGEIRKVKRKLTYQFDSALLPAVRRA

Take TAAAGC: the binding signal in the assay with FLI1 is 1.03 fold enrichment (6-mer frequency, TF over GST control); in the assay with ELK1, 1.12 fold enrichment (6-mer frequency, TF over GST control); in the assay with GABPA, 1.11 fold enrichment (6-mer frequency, TF over GST control); in the assay with ELF1, 1.05 fold enrichment (6-mer frequency, TF over GST control); with EHF it was 1.02 fold enrichment (6-mer frequency, TF over GST control); with SPI1, 1.05 fold enrichment (6-mer frequency, TF over GST control). In addition, the binding signal with SPIB was 1.06 fold enrichment (6-mer frequency, TF over GST control); with ELK3, 1.09 fold enrichment (6-mer frequency, TF over GST control); with FEV, 1.04 fold enrichment (6-mer frequency, TF over GST control); with ETV5, 1.09 fold enrichment (6-mer frequency, TF over GST control); with HSF1 it was 1.33 fold enrichment (6-mer frequency, TF over GST control); with SPIC it was 1.1 fold enrichment (6-mer frequency, TF over GST control). Besides, the binding signal with ELF4 was 1.05 fold enrichment (6-mer frequency, TF over GST control); with ELK4, 1.1 fold enrichment (6-mer frequency, TF over GST control); with ELF3, 1.06 fold enrichment (6-mer frequency, TF over GST control); with CRX it was 1.87 fold enrichment (6-mer frequency, TF over GST control); with ETV1 it was 1.08 fold enrichment (6-mer frequency, TF over GST control).
